These results are taken from publication PMC7862700, “An all-to-all approach to the identification of sequence-specific readers for epigenetic DNA modifications on cytosine”.

Common to all, as to assay: DAPPL (digital affinity profiling via proximity ligation, sequencing); 10 mM Tris-HCl pH 7.5, 50 mM NaCl, 1 mM DTT, 4% glycerol, room temperature, 30 min; GST-TFs on glutathione beads, 16-mer random dsDNA library, 0.1% formaldehyde crosslink after washing; high values mean tight binding
The target in experiment [1] is T1, FEV (Homo sapiens, UniProt Q99581 1-238).
T1 sequence: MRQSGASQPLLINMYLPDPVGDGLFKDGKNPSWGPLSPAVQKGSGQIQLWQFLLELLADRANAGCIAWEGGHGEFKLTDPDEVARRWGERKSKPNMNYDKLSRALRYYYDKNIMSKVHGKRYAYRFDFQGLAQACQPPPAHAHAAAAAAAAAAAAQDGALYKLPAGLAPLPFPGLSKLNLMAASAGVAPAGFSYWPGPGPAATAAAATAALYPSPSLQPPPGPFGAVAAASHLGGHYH
Particulars: protein: recombinant; tags: N-terminal GST; dsDNA, one strand shown. In a few lines: (§1)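 Human transcription factors carrying a GST fusion were produced in yeast, bound to glutathione beads, tagged with DNA barcodes and pooled together with a tag-only sample. Each pool was held with 200 nmole of a random double-stranded 16-mer DNA library in Tris/NaCl/DTT/glycerol buffer for 30 min at room temperature, then washed, crosslinked in 0.1% formaldehyde, proximity-ligated with BsaI/T4 ligase (1 h, 37 °C), PCR-amplified and sequenced on an Illumina NextSeq500. Binding signal is the read frequency of each hexamer for a given factor divided by its frequency in the tag-only sample.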

In experiment [2] the target is ETV5 (Homo sapiens, UniProt P41161 1-510). To be noted: protein: recombinant; tags: N-terminal GST; dsDNA, one strand shown. In outline:
as §1

The target in experiment [3] is HSF1 (Homo sapiens, UniProt Q00613 1-529). Particulars: protein: recombinant; tags: N-terminal GST; chain copies: 3; dsDNA, one strand shown. In a few lines: as §1
HSF1, sequence (Q00613 whole entry): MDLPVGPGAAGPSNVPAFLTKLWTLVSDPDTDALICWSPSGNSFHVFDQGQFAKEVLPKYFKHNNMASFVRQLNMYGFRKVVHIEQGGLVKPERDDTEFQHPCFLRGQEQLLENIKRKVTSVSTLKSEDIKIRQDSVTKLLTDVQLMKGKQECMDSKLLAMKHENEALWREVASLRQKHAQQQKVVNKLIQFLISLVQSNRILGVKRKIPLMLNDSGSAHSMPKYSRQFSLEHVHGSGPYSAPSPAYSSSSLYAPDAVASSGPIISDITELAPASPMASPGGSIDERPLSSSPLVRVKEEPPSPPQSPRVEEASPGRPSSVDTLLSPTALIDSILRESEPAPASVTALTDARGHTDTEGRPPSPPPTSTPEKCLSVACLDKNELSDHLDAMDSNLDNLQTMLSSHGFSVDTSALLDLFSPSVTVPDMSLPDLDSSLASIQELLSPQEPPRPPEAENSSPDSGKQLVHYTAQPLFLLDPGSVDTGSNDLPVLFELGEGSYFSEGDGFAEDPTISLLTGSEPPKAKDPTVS
Experiment [4] concerns the target T2, SPIC (Homo sapiens, UniProt Q8N5J4 1-248).
T2 sequence: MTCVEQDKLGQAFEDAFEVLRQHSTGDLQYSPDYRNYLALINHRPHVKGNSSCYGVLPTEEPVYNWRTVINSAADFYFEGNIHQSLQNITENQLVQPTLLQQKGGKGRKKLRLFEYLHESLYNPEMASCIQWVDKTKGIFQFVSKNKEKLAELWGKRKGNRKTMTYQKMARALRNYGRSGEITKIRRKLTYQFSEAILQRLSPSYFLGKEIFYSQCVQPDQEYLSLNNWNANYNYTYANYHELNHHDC
Particulars: protein: recombinant; tags: N-terminal GST; dsDNA, one strand shown. In outline: as §1

Experiment [5] addresses ELF4 (Homo sapiens, UniProt Q99607 1-663). To be noted: protein: recombinant; tags: N-terminal GST; dsDNA, one strand shown. In outline:
as §1

The target in experiment [6] is T3, ELK4 (Homo sapiens, UniProt P28324-2 1-405).
T3 sequence: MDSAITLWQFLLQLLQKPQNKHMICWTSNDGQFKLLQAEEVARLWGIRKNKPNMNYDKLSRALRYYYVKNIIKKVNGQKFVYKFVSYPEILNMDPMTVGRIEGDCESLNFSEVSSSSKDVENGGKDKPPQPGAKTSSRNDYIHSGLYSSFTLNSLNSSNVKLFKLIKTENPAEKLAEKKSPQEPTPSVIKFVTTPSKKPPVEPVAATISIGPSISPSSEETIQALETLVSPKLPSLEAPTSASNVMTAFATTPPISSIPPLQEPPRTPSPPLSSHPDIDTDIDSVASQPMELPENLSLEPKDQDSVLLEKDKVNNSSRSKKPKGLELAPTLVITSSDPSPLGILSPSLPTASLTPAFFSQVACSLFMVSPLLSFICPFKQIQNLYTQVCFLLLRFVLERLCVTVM
Particulars: protein: recombinant; tags: N-terminal GST; dsDNA, one strand shown. In outline: as §1

In experiment [7] the target is T4, ETV2 (Homo sapiens, UniProt O00321 1-342).
T4 sequence: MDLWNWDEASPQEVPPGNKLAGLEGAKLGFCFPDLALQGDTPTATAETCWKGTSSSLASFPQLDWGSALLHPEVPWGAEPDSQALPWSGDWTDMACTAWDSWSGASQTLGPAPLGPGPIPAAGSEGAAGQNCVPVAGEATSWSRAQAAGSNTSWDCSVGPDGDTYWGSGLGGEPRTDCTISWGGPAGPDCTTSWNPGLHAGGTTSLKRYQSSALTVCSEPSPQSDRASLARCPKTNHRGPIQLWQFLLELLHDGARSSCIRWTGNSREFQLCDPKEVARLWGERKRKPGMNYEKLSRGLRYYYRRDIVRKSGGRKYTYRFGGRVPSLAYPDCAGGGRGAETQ
Particulars: protein: recombinant; tags: N-terminal GST; dsDNA, one strand shown. In outline: as §1

The target in experiment [8] is T5, ELF3 (Homo sapiens, UniProt P78545 1-371).
T5 sequence: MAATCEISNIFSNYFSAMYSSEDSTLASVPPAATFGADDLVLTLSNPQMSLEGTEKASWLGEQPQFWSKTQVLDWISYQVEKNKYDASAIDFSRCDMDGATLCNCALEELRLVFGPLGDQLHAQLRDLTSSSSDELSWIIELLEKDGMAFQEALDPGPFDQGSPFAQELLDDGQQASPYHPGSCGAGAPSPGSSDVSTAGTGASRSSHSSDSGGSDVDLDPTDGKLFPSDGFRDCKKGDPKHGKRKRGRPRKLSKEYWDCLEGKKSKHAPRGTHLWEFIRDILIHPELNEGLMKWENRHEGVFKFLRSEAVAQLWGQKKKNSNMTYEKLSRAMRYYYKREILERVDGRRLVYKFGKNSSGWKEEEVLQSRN
Particulars: protein: recombinant; tags: N-terminal GST; dsDNA, one strand shown. In a few lines:
as §1

The target in experiment [9] is CRX (Homo sapiens, UniProt O43186 1-299). Particulars: protein: recombinant; tags: N-terminal GST; dsDNA, one strand shown. In outline:
as §1

In experiment [10] the target is ETV1 (Homo sapiens, UniProt P50549 1-477). To be noted: protein: recombinant; tags: N-terminal GST; dsDNA, one strand shown. In outline:
as §1

The target of experiment [11] is T6, ERF (Homo sapiens, UniProt P50548 1-548).
T6 sequence: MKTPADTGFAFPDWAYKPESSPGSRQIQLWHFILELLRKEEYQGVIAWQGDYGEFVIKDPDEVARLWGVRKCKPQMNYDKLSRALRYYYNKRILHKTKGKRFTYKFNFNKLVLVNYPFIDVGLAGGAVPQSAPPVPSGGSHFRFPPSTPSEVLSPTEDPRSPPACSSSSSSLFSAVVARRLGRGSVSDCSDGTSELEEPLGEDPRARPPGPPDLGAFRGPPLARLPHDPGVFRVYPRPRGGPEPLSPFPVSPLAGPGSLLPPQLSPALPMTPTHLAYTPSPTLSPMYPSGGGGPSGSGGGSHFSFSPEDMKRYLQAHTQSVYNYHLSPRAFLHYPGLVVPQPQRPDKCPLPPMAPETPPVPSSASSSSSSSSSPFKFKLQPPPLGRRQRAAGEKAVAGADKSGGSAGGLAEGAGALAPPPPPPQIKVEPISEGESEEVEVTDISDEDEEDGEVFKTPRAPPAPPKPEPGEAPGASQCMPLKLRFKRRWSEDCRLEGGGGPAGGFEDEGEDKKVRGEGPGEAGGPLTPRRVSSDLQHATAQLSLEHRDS
Particulars: protein: recombinant; tags: N-terminal GST; dsDNA, one strand shown. In outline: as §1

For experiment [12], the target named is T7, ETV3L (Homo sapiens, UniProt Q6ZN32 1-361).
T7 sequence: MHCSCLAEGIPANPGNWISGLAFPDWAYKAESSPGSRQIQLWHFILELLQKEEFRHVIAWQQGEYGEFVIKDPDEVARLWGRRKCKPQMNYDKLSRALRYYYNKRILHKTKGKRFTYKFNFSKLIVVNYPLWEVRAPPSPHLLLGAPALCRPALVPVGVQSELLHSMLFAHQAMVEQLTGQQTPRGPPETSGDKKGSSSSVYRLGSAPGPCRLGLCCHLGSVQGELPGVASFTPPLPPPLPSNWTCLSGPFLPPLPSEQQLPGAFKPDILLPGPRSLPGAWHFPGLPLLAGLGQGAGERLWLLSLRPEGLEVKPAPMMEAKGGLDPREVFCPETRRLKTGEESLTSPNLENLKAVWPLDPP
To be noted: protein: recombinant; tags: N-terminal GST; dsDNA, one strand shown. In outline: as §1

Experiment [13] deals with T8, ETS2 (Homo sapiens, UniProt P15036 1-469).
T8 sequence: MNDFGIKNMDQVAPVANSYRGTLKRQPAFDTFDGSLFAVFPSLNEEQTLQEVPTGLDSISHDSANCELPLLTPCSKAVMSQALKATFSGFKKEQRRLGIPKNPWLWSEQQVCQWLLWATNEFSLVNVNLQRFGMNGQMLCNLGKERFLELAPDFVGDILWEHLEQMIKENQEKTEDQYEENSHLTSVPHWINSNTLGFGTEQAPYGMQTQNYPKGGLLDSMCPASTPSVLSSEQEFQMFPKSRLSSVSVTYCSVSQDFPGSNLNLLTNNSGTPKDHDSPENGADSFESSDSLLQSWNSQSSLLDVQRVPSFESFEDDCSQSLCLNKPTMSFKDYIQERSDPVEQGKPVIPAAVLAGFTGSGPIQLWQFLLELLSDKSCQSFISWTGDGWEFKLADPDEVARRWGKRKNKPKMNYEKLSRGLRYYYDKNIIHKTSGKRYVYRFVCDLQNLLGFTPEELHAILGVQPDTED
To be noted: protein: recombinant; tags: N-terminal GST; dsDNA, one strand shown. In outline: as §1

The target of experiment [14] is T9, SPDEF (Homo sapiens, UniProt O95238 1-335).
T9 sequence: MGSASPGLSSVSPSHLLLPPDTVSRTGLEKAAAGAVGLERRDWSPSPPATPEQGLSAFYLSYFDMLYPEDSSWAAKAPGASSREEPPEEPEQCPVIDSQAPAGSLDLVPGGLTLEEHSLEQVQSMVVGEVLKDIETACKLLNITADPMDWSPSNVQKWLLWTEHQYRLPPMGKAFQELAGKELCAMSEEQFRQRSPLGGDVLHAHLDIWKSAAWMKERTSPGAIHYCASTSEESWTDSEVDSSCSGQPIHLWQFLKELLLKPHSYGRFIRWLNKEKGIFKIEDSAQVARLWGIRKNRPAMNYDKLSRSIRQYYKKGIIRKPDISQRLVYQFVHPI
Particulars: protein: recombinant; tags: N-terminal GST; dsDNA, one strand shown. In a few lines: as §1

The target of experiment [15] is T10, ETV7 (Homo sapiens, UniProt Q9Y603 1-341).
T10 sequence: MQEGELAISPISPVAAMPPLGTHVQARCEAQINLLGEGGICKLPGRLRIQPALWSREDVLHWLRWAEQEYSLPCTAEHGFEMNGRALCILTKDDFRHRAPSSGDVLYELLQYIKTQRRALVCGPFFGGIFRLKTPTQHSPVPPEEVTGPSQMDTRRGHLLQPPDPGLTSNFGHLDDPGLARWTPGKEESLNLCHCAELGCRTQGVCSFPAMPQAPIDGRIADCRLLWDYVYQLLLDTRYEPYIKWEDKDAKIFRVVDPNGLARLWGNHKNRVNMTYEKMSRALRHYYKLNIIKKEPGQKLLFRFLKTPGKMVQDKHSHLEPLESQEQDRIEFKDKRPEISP
Particulars: protein: recombinant; tags: N-terminal GST; dsDNA, one strand shown. In outline: as §1

Experiment [16] concerns the target T11, ELF5 (Homo sapiens, UniProt Q9UKW6-2 1-255).
T11 sequence: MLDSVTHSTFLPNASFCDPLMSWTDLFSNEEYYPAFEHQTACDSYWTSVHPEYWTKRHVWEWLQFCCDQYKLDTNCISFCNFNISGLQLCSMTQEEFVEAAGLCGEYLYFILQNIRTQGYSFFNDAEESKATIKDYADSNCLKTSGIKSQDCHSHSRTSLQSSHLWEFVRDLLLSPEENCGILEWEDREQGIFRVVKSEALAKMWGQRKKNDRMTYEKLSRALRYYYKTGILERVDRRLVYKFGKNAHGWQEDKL
Particulars: protein: recombinant; tags: N-terminal GST; dsDNA, one strand shown. In a few lines:
as §1

Experiment [17] concerns the target T12, ETV3 (Homo sapiens, UniProt P41162-2 1-143).
T12 sequence: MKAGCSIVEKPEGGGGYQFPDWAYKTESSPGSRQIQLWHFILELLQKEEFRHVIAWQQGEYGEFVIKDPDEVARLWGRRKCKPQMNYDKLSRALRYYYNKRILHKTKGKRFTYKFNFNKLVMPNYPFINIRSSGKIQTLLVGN
To be noted: protein: recombinant; tags: N-terminal GST; dsDNA, one strand shown. In outline:
as §1

Experiment [18] concerns the target ETV6 (Homo sapiens, UniProt P41212 1-452). Particulars: protein: recombinant; tags: N-terminal GST; dsDNA, one strand shown. In a few lines: as §1

ELF4, sequence (Q99607 whole entry): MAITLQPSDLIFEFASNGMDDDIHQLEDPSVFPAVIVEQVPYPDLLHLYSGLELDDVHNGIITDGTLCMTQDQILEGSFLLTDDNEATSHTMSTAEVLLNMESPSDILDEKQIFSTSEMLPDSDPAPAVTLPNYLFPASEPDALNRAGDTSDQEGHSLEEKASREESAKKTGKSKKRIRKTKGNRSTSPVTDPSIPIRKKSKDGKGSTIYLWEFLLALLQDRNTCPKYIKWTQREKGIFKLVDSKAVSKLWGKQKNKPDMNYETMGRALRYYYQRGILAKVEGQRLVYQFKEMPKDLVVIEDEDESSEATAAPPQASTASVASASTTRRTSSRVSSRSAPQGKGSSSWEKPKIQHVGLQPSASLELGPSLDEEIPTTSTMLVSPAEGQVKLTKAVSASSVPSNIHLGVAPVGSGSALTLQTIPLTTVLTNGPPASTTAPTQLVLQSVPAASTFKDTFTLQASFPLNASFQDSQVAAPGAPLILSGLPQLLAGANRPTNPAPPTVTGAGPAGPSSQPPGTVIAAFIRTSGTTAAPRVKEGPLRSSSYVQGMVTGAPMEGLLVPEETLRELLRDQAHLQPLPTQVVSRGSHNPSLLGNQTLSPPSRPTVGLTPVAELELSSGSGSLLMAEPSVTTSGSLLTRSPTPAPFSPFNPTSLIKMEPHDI
CRX, sequence (O43186 whole entry): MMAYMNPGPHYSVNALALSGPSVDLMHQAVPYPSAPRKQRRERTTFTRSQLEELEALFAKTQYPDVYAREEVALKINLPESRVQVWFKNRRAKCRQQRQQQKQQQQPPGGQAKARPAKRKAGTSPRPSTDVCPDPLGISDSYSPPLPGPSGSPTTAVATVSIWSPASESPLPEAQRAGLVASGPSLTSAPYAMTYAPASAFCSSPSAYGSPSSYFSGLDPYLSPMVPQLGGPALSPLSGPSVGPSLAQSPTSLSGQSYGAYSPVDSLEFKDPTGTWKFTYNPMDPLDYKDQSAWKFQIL
ETV6, sequence (P41212 whole entry): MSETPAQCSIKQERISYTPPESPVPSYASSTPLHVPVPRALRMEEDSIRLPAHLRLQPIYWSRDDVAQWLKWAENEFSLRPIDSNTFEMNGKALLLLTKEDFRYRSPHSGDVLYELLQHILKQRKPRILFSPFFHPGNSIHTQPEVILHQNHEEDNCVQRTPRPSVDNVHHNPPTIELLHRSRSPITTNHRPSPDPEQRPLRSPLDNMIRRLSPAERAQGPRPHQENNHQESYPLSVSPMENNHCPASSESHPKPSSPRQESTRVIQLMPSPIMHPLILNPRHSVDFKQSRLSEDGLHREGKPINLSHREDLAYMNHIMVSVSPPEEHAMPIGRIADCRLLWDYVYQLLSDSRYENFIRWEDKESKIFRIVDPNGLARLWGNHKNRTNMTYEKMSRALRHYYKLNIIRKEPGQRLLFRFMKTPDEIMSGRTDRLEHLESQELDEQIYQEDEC
ETV1, sequence (P50549 whole entry): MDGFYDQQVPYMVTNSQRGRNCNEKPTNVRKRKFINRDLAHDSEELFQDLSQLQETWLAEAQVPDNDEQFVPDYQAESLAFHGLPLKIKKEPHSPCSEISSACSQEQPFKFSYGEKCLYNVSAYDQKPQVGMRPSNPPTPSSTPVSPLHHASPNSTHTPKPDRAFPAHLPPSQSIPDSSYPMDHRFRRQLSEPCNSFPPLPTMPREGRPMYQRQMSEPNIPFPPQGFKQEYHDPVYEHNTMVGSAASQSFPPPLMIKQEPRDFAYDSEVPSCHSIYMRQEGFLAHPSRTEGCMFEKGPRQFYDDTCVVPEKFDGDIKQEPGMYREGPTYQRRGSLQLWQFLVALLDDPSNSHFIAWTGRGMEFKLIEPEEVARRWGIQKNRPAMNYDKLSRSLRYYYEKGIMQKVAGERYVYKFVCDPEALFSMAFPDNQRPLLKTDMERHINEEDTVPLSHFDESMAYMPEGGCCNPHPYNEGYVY
ETV5, sequence (P41161 whole entry): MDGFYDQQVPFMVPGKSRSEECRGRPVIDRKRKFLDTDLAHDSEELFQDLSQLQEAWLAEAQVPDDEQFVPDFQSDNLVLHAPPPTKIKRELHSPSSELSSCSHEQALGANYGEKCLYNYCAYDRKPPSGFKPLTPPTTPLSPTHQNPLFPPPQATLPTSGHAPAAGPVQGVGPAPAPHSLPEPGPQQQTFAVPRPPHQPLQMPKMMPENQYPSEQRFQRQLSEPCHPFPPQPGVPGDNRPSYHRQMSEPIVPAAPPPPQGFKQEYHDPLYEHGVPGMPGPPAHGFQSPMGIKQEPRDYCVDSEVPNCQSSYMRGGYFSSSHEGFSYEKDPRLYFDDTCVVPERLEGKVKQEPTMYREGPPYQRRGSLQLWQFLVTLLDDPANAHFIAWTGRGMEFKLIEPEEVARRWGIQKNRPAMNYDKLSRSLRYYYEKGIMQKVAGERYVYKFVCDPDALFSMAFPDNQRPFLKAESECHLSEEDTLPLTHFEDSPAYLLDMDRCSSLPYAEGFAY

Consider ATGCGC, for which the binding signal in experiment [1] was 1.17 fold enrichment (6-mer frequency, TF over GST control); in experiment [2] it was 1.07 fold enrichment (6-mer frequency, TF over GST control); in [3], 1.27 fold enrichment (6-mer frequency, TF over GST control); in [4], 1.13 fold enrichment (6-mer frequency, TF over GST control); in experiment [5], 1.22 fold enrichment (6-mer frequency, TF over GST control); in [6], 1.28 fold enrichment (6-mer frequency, TF over GST control). Also, the binding signal in experiment [7] was 1.1 fold enrichment (6-mer frequency, TF over GST control); in [8], 1.1 fold enrichment (6-mer frequency, TF over GST control); in experiment [9], 1.14 fold enrichment (6-mer frequency, TF over GST control); in experiment [10], 1.16 fold enrichment (6-mer frequency, TF over GST control); in [11], 1.24 fold enrichment (6-mer frequency, TF over GST control); in experiment [12], 1.22 fold enrichment (6-mer frequency, TF over GST control). In addition, the binding signal in experiment [13] was 1.19 fold enrichment (6-mer frequency, TF over GST control); in experiment [14], 1.1 fold enrichment (6-mer frequency, TF over GST control); in experiment [15], 1.22 fold enrichment (6-mer frequency, TF over GST control); in experiment [16], 1.14 fold enrichment (6-mer frequency, TF over GST control); in [17], 1.17 fold enrichment (6-mer frequency, TF over GST control); in [18], 1.22 fold enrichment (6-mer frequency, TF over GST control).
